Results on 40 compounds are retold here after PubChem BioAssay (NCATS).

Molecules are shown by their SMILES. Results filed as inconclusive are left out. Where a call stands in place of a potency, no number is given. The source made the active and inactive calls. Calls follow the shape of the dose curve; as a rule, active = well fitted cell-killing curve with a large enough effect; inconclusive = small, poorly fitted or top-dose-only effect, or effect the other way; inactive = flat fitted curve, though single readings scatter.
Potency is read from the fitted curve at half-maximal effect.

The test system of this assay is CAOV3. Nature of the assay: Primary qHTS to identify gynecologic anti-cancer compounds using libraries of approved drugs and bioactive compounds (AID 1345084). Also: nearly all actives have a fitted effect of over 55% in size. Conditions: Gynecologic cancer cell panel viability, ATPlite luminescence, 48 h; series mostly up to 57.5 µM. The source says:
National Center for Advancing Translational Sciences [NCATS] Assay Overview: Chemotherapeutic drug responses vary from cancer to cancer and from patient to patient. These variations could be caused by a number of factors including patient genomic background, tumor mutations, tumor heterogeneity, and aspects of drug treatment. Chemotherapeutic drug resistance is also a common issue and can lead to ineffective treatment and patient death. Here we have profiled the cell killing effects of thousands of compounds to characterize the responses in three gynecological cancers, identify cancer-selective compounds, and understand the diversity of responses to these compounds from pan-cancer suppressors to single cell line selective compounds. In this assay, we screened a 7,914 compound drug library that included approved drug and bioactive compounds in six ovarian, three cervical, and […] placental cancer cell lines using the ATPlite assay for cell viability. […] The cervical cancer cell lines included HeLa, Ca Ski, and C-33 A. The placental cancer cell lines included JEG-3. HEK 293T cells were used as the control cell line to determine the selectivity index. ATPlite is a luminescence based assay reliant on the conversion of a luciferase substrate to light in the presence of ATP. As a cytotoxic compound will suppress growth and decrease the number of cells, the concentration of ATP will decrease, and less light signal will be detected in the well.
Assay Protocol Summary: 1,000 cells in 4 uL of media were dispensed into white, solid bottom 1536-well plates using a Multidrop Combi (Thermo Scientific). The Assay plates were incubated for 16 hours at 37 C with 5% CO2 in assay plates, followed by the addition of 23 nL of DMSO or drug dissolved in DMSO. Each compound was assayed in five concentrations (0.092, 0.46, 2.3, 11.5, and 57.5 uM), using the automated Wako 1536 Pin Tool workstation and incubated at 37 C with 5% CO2 48 hours. 4 uL of ATPlite, the ATP monitoring reagent, was then added to the each well of the assay plates using the Multidrop Combi reagent dispenser followed by incubation for 15 minutes at room temperature. The resulting luminescence was measured using the ViewLux plate reader.
(In general: Quantitative high-throughput screening tests each substance at several concentrations.)
With `O=c1[nH]cnc2c1ncn2[C@H]1CC[C@@H](CO)O1`, the Potency entry is “inactive”.
`O=C(O)c1cc(-c2ccccc2)nc2ccccc12`: the Potency result was “inactive”.
To `CN(C)Cc1ccc(-c2nc3cccc4c3n2CCNC4=O)cc1` belongs “inactive”.
Regarding `CCOC(=O)C1=C(N)Oc2ccc(Br)cc2C1C(C#N)C(=O)OCC` (stereo not given), the Potency result was “inactive”.
Under `COc1ccc(Cc2ccc(NC(N)=O)cc2)cc1-c1cccc(Cl)c1` stands “inactive”.
Take `OC[C@@H](O)[C@H](O)[C@H](O)[C@@H](O)CO`: the Potency entry was “inactive”.
With `COc1cc2ncnc(-n3nc(-c4ccccn4)nc3N)c2cc1OC`, the Potency result is “inactive”.
For the compound `O=C(Nc1cccc(Br)c1)c1cccc(S(=O)(=O)N2CCCCCC2)c1`, the Potency result is “inactive”.
Under `CC(=O)Oc1cc2c(s1)CCN(C(C(=O)C1CC1)c1ccccc1F)C2` (stereo not given) stands “inactive”; under `NCCS`, “inactive”; under `CC(C)(C)c1cc(C(=O)O)c(NC(=O)Nc2ccc3[nH]ncc3c2)s1`, “inactive”.
To `CCN1CCC[C@H]1CNC(=O)c1cc(S(N)(=O)=O)ccc1OC` belongs “inactive”; to `CC(=O)Nc1ccc([C@H](C)C(=O)Nc2ncc(C(C)C)s2)cc1`, “inactive”; to `NC(=O)c1cccc2[nH]c(-c3ccc([C@H]4CCCN4)cc3F)nc12`, 28.2 µM (active).
For `NC(=O)c1cccc(-c2cc(Nc3ccc(OC(F)(F)F)cc3)ncn2)c1`, the Potency result is “inactive”.
Under `CC(C)C(=O)Nc1ncc(-c2cc(C(F)F)nn2-c2c(Cl)cccc2Cl)s1` stands “inactive”; under `CC(=O)N[C@@H](CS)C(=O)O`, “inactive”.
For `CCN(CC)C(=O)c1ccc(O)c(OC)c1`, the Potency result is “inactive”.
Under `COCCOC(=O)C1=C(C)NC2=C(C(=O)CC(c3ccccc3OC)C2)C1c1cccc(O)c1` (stereo not given) stands “inactive”; under `CCn1cc(C(=O)O)c(=O)c2ccc(C)nc21`, “inactive”; under `COc1ccc2cc(-c3nc(-c4ccc(S(C)=O)cc4)[nH]c3-c3ccncc3)ccc2c1` (stereo not given), “inactive”.
To `CO[C@H]1C=CO[C@@]2(C)Oc3c(C)c(O)c4c(O)c(c5c(c4c3C2=O)NC2(CCN(CC(C)C)CC2)N=5)=NC(=O)C(C)=CC=C[C@H](C)[C@H](O)[C@@H](C)[C@@H](O)[C@@H](C)[C@H](OC(C)=O)[C@H]1C` belongs “inactive”; to `CC(=O)O[C@]1(C(C)=O)CC[C@H]2[C@@H]3C=C(Cl)C4=CC(=O)[C@@H]5C[C@@H]5[C@]4(C)[C@H]3CC[C@@]21C`, “inactive”; to `CCCCC1C(=O)N(c2ccccc2)N(c2ccccc2)C1=O`, “inactive”.
Under `COC[C@@H](c1ccc(C(F)(F)F)cc1)N1CCN(C2(C)CCN(C(=O)c3c(C)ncnc3C)CC2)C[C@H]1C` stands “inactive”; under `O=C(CCN1CCN(C(=O)OCc2cc(Cl)cc(Cl)c2)CC1)c1ccc2[nH]c(=O)oc2c1`, “inactive”; under `O=C(O)CCc1nc(-c2ccccc2)c(-c2ccccc2)o1`, “inactive”.
`CC[C@]1(O)C[C@@H]2CN(CCc3c([nH]c4ccccc34)[C@@](C(=O)OC)(c3cc4c(cc3OC)N(C)[C@H]3[C@@](O)(C(=O)OC)[C@H](OC(C)=O)[C@]5(CC)C=CCN6CC[C@]43[C@@H]65)C2)C1`: the Potency entry was “inactive”.
For the compound `O=C1NCC2(CCN(CCc3ccccc3)CC2)O1`, the Potency result is “inactive”.
Under `O=C(NC1CCOCC1)c1ccc(-c2cc(-c3cn[nH]c3-c3ccccn3)ccn2)cc1` stands “inactive”; under `CS(=O)(=O)N(Cc1ccco1)CC(O)Cn1c2ccccc2c2ccccc21` (stereo not given), “inactive”.
With `CC(C)[C@H](CO)Nc1nc(Nc2ccc(C(=O)O)c(Cl)c2)c2ncn(C(C)C)c2n1`, the Potency entry is “inactive”.
To `CN(C)CCC(c1ccccc1)c1ccccn1` (stereo not given) belongs “inactive”.
Under `CN(C)c1cc(NC(=O)CNC(C)(C)C)c(O)c2c1C[C@@H]1C[C@H]3[C@H](N(C)C)C(=O)C(C(N)=O)=C(O)[C@@]3(O)C(=O)C1=C2O` stands “inactive”; under `CCn1c(C(=O)N(C2CC2)C2CC2)cc2c3c(ncn3C)c(Nc3cc(C)n(C)n3)nc21`, “inactive”.
`C[N+](C)(C)CCCCCC[N+](C)(C)C`: the Potency result was “inactive”.
Regarding `COc1ccc2cccc(CCNC(C)=O)c2c1`, the Potency entry is “inactive”.
Under `COc1ccc2c(Oc3ccc(NC(=O)c4c(C)n(CC(C)(C)O)n(-c5ccccc5)c4=O)cc3F)ccnc2c1` stands “inactive”; under `CC1(C)CCC(CN2CCN(c3ccc(C(=O)NS(=O)(=O)c4ccc(NCC5CCOCC5)c([N+](=O)[O-])c4)c(Oc4cnc5[nH]ccc5c4)c3)CC2)=C(c2ccc(Cl)cc2)C1`, “inactive”; under `O=C1NC(=O)C(c2ccccc2)(c2ccccc2)N1`, “inactive”.
